Molecules are shown by their SMILES. The campaign covered roughly 310,000 compounds. About 14,000 (4.5%) showed an effect of 50% or more. Effects have a minus sign here. The list comes from a sample in which strong results are over-represented; it also holds similar structures and randomly drawn compounds.
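Note: peak tail current of the secondary pulse compared with the same well before compound.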

Chain of human ether-à-go-go-related gene (hERG) potassium channel (Q12809 whole entry, looked up): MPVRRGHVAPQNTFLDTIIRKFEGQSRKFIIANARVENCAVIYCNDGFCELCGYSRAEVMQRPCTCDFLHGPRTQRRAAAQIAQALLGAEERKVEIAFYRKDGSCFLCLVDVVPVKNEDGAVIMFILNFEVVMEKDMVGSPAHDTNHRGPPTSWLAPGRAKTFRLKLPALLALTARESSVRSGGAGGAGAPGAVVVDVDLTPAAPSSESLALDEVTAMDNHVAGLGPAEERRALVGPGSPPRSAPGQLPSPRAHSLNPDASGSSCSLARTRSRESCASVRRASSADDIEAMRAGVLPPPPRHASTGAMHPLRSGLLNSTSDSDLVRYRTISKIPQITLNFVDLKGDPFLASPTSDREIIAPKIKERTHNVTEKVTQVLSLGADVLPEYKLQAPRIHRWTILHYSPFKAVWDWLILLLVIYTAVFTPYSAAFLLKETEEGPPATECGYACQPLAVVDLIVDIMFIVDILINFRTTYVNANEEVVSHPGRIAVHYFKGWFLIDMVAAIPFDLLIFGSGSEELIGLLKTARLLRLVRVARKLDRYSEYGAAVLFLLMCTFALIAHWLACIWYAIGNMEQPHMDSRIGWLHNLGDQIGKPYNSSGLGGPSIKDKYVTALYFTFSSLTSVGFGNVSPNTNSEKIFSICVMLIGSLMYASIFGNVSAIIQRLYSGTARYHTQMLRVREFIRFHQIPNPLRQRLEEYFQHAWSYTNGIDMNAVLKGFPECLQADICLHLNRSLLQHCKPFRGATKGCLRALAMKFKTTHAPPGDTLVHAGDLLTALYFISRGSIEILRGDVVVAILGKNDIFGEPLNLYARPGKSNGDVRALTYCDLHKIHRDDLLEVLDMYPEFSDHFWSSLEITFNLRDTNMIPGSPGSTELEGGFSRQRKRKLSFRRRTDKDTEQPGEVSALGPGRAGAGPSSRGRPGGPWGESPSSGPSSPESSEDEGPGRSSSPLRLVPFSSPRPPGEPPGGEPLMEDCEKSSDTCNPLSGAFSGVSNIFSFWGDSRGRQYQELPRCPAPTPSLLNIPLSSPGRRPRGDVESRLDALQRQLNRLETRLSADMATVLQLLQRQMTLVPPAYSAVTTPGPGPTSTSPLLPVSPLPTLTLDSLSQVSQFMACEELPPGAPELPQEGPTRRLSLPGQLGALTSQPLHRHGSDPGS

The assay concerns the target human ether-à-go-go-related gene (hERG) potassium channel (human, UniProt Q12809). The assay can be described thus: primary screen, population patch clamp on CHO cells stably expressing hERG; higher = less effect of the substance.
Regarding `CC1CCCCC1NC(=O)COC(=O)/C=C/c1ccco1` (centres unmarked), the “hERG current change (%, negative = inhibition) at 10uM” value was -1.9%. Next, `Cc1cc(C)cc(C(=O)N2CCN=C2SCc2ccc([N+](=O)[O-])cc2)c1`: -23.5%; `COc1ccccc1N1CCN(S(=O)(=O)/C=C/c2ccccc2)CC1`: -11.3%; `Cc1occc1C(=O)NNC(=O)c1ccccc1F`: 13%.

Take `CN(CC(=O)NCc1ccncc1)S(=O)(=O)c1ccc(F)cc1`: the “hERG current change (%, negative = inhibition) at 10uM” value was found to be -0.77%. Next, `CC(CC(=O)N(C)CC(=O)Nc1ccc(N2CCOCC2)cc1)c1ccccc1` (centres unmarked): -13.3%. Consider `COC(=O)[C@H](CCSC)NC(=O)Nc1ccc(OC)c(Cl)c1`, for which the “hERG current change (%, negative = inhibition) at 10uM” value is given as -6.64%. For `Cc1c(CN2CCC(n3nccc3NC(=O)C3CC3)CC2)[nH]c2ccccc12` the value was -61%; for `COc1ccc(-n2c(Cc3cccn3C)nnc2SCC(=O)NCc2ccco2)cc1`, -12.9%. Next, `Cn1cnc2cc(NC(=O)c3ccc(Cl)cc3)ccc21`: -18.9%. Next, `O=[N+]([O-])c1ccc(Oc2cccc3cccnc23)c([N+](=O)[O-])c1`: -52%; `COC(=O)C1C(=O)C2=C(CC1C)NC(=O)CC2c1cccc(C)c1` (centres unmarked): -12.6%; `O=C(Nc1ccccc1F)Nc1ccc([N+](=O)[O-])cc1Cl`: 18.4%. As for `COc1ccc(CCNC(=O)c2ccc(CN3CCC(Cc4ccccc4)CC3)cc2)cc1`, the “hERG current change (%, negative = inhibition) at 10uM” value is -15.6%. Next, `CC(C)(C)C(=O)OCc1nc(-c2ccc3c(c2)OCCO3)cs1`: 10.8%; `COCCn1c(Cc2ccccc2)nnc1SCC(=O)Nc1cc(C)on1`: -5.36%. For `O=C(NCc1cccnc1)C(Cl)(Cl)Cl` the value was 0.208%; for `CC(C(=O)NCc1ccc2c(c1)OCO2)c1ccc([N+](=O)[O-])cc1` (centres unmarked), -13.6%. For the compound `CCn1cnc2cc(NCc3ccc(Br)cc3)ccc21`, the “hERG current change (%, negative = inhibition) at 10uM” value is -61.3%. As for `Cc1cc(C)n(-c2nc(SCC(=O)O)c3c4c(sc3n2)CCCC4)n1`, the “hERG current change (%, negative = inhibition) at 10uM” value was 6.68%.

In the case of `Cc1ccc(CCN2CC(C(=O)NCCCN3CCN(C)CC3)CC2=O)cc1` (centres unmarked), the “hERG current change (%, negative = inhibition) at 10uM” value is -8.81%. For `COc1ccc(CCNS(=O)(=O)c2ccc(S(=O)(=O)N3CCCC3)cc2)cc1OC` the value was -6.61%. For `COc1ccc(/C(O)=C2/C(=O)C(=O)N(CCCC(=O)O)C2c2ccc(OC)cc2)cc1` (centres unmarked) the value was 11.7%; for `CCOc1cc(C(=O)N2CCC(CC3CC(c4cccc(Br)c4)=NO3)(C(=O)NCC3CCCCC3)CC2)cc(OCC)c1OCC` (centres unmarked), 4.14%. Next, `CC(C)n1c(=O)c(C=Nc2ccc(F)cc2)c(O)n(Cc2ccco2)c1=O`: -19.7%. Regarding `CC(C)Nc1nnc(SCC(=O)N2CCN(C(=O)c3ccco3)CC2)s1`, the “hERG current change (%, negative = inhibition) at 10uM” value is given as -2.72%. Next, `O=C(NCc1ccco1)C1CCN(C(=O)c2ccc(Cl)cc2Cl)CC1`: -0.217%; `CCCCOc1cc(C(=O)OCCN(CC)CC)ccc1N.Cl`: -53.6%. In the case of `O=c1c2ccccc2c(C=NCCCN2CCOCC2)c(O)n1Cc1ccccc1`, the “hERG current change (%, negative = inhibition) at 10uM” value is listed as -47.7%.

For `S=C(NCc1ccccn1)Nc1ccccc1`, the “hERG current change (%, negative = inhibition) at 10uM” value was 16.3%. In the case of `O=C(CSCc1ccc(F)cc1)NCc1ccc(F)cc1`, the “hERG current change (%, negative = inhibition) at 10uM” value was -24.7%.

In the case of `O=C1CCCC2=C1C(c1ccco1)Nc1ccc(C(=O)c3ccccc3)cc1N2` (centres unmarked), the “hERG current change (%, negative = inhibition) at 10uM” value is 6.94%. Next, `CC(C)c1ccc2oc(=O)cc(CN3CCN(c4ccc(F)cc4)CC3)c2c1`: -2.26%. Regarding `Cc1c(OC(=O)c2ccc([N+](=O)[O-])cc2)c2c(c[n+]1C)COC(C)(C)OC2.[I-]`, the “hERG current change (%, negative = inhibition) at 10uM” value was found to be 9.15%. As to `COc1ccc(NC(=O)CN(C)C(=O)Cc2ccc(S(=O)(=O)N3CCOCC3)s2)cc1`, the “hERG current change (%, negative = inhibition) at 10uM” value was 8.92%.

With `CCOC(=O)c1nc(C)n(-c2cc(Cl)ccc2Cl)n1`, the “hERG current change (%, negative = inhibition) at 10uM” value was 1.64%. Next, `CC(C)[C@H](NC(=O)N1c2ccccc2NC(=O)[C@@H]1C(C)C)C(=O)N[C@@H](Cc1c[nH]c2ccccc12)C(=O)O`: 3.11%; `COc1ccc(OC)c(NC(=O)C2C3CC4OC(=O)C2C4C3)c1` (centres unmarked): 11.2%.

Regarding `O=P(NS(=O)(=O)c1ccc(Br)cc1)(Oc1ccccc1)Oc1ccccc1`, the “hERG current change (%, negative = inhibition) at 10uM” value stood at 12.2%. With `Cc1cccc(OCC(=O)OCC(=O)c2c(N)n(C)c(=O)n(C)c2=O)c1C`, the “hERG current change (%, negative = inhibition) at 10uM” value is -1.84%.

For `CC(C)Cn1c(SCC(=O)c2ccc(Cl)s2)nnc1-c1ccco1`, the “hERG current change (%, negative = inhibition) at 10uM” value is given as -76.7%. For `CCOc1ccc(C(=O)NCC(=O)N2CCN(c3ccc(C(F)(F)F)cn3)CC2)cc1` the value was -7.32%; for `CC(C)C(NC(=O)c1ccc2c(c1)OCO2)C(=O)N/N=C\c1ccco1` (centres unmarked), 2.3%; for `CCc1ccccc1OCC(=O)OCC(=O)c1c(N)n(C)c(=O)n(C)c1=O`, -53.6%. As to `O=C(O)CCCNc1cc(N2CCN(C(=O)c3ccco3)CC2)c2noc3c2c1C(=O)c1ccccc1-3`, the “hERG current change (%, negative = inhibition) at 10uM” value was determined as 19%. On to `COc1cccc(-c2ccc(NC(=O)C3CCCN(Cc4cnn(C)c4)C3)cc2)c1` (centres unmarked), for which the “hERG current change (%, negative = inhibition) at 10uM” value came out at -37%. Take `COc1ccc(S(=O)(=O)N=C2C=C(C)C(=O)C(C)=C2)cc1`: the “hERG current change (%, negative = inhibition) at 10uM” value is recorded as -8.48%. Next, `O=c1c2ccccc2nc(/C=C/c2ccc(O)cc2)n1CCc1ccccc1`: -17.3%; `Cc1onc(-c2cccc(Cl)c2Cl)c1C(=O)O/N=C(\N)c1ccc([N+](=O)[O-])o1`: -65%; `Cc1ccc(NC(=O)CN2CCC(C(=O)c3ccc(F)cc3)CC2)cc1`: -72.5%. For `CCN(c1cccc(C)c1)S(=O)(=O)c1c(C)[nH]c(C)c1C(=O)N1CCCCC1` the value was 5.45%; for `COc1ccc(-c2ccc(SCC(=O)c3ccccc3)nn2)cc1OC`, -15.7%; for `COc1ccccc1-n1c(=O)[nH]c2c(C(N)=O)nc(CC(C)C)nc21`, 5.01%. For `O=C(CCc1nc(-c2ccccc2F)no1)NCCN1CCOCC1` the value was 6.22%; for `CCOc1ccc(NC(=O)CN2CCN(CC(=O)Nc3ccc(C(=O)OC)cc3)CC2)cc1`, -66.2%; for `Cc1onc(-c2ccccc2Cl)c1C(=O)Nc1ccc(-c2cn3cccnc3n2)cc1`, 26%. With `c1ccc(-c2csc3nnc(SCc4ccc5c(c4)OCO5)n23)cc1`, the “hERG current change (%, negative = inhibition) at 10uM” value is listed as -71.4%. Take `CSCCC(NC(=O)COc1ccccc1)C(=O)N1CCN(c2ccccc2)CC1` (centres unmarked): the “hERG current change (%, negative = inhibition) at 10uM” value is -51.9%. Turning to `O=C(O)c1ccccc1C(=O)c1ccc(N2CCCC2)c([N+](=O)[O-])c1`, the “hERG current change (%, negative = inhibition) at 10uM” value is reported as 13.8%. For `CC(C)OP(=O)(OC(C)C)C(NC(=O)c1ccccc1Br)C(N)=O` (centres unmarked) the value was 3.63%; for `CC(C)CCNC(=O)CN(Cc1ccc2c(c1)OCO2)C(=O)CCC(=O)Nc1ccccn1`, -70.7%. For `CCCCS(=O)CC(COC)OC(=O)c1ccccc1` (centres unmarked) the value was 2.46%; for `Cc1ccc(C(=O)OCC(=O)Nc2ncc(C(F)(F)F)cc2Cl)cc1NC(=O)c1ccco1`, -50.1%.

Turning to `COc1cc(NC(=O)c2cccc(Br)c2)nc(OC)n1`, the “hERG current change (%, negative = inhibition) at 10uM” value is recorded as 3.34%. For `COc1ccc(-c2nc3ccccc3c(C(=O)Nc3ccc(S(=O)(=O)Nc4cc(C)on4)cc3)c2C)cc1` the value was -7.09%; for `CN(C)C1=NC[C@H](Cc2ccccc2)N1CCCCc1ccccc1`, -71%. For `COc1ccc(C2=NC(CO)(CO)CO2)cc1`, the “hERG current change (%, negative = inhibition) at 10uM” value is 19%. Next, `CCc1[nH]nc2c1C(C(C)C)C(C#N)=C(N)O2` (centres unmarked): 10.8%; `COc1cccc(C2C3=C(Nc4[nH]n(-c5ccccc5)c(=O)c42)c2ccccc2C3=O)c1` (centres unmarked): 9.64%. In the case of `O=C(Nc1ccc(Br)cc1)N1CCc2ccccc2C1`, the “hERG current change (%, negative = inhibition) at 10uM” value is 2.91%. As to `COc1cc(OC)nc(NC(=O)CN2CCN(c3ccc(F)cc3)CC2)n1`, the “hERG current change (%, negative = inhibition) at 10uM” value stood at -20.1%. As for `CCc1ccc2oc(=O)cc(CN3CCN(Cc4ccccc4)CC3)c2c1`, the “hERG current change (%, negative = inhibition) at 10uM” value is -46.3%. On to `COc1ccc(N(CC(O)Cn2c(C)nc3ccccc32)S(=O)(=O)c2ccccc2)cc1` (centres unmarked), for which the “hERG current change (%, negative = inhibition) at 10uM” value is recorded as 4.8%.

Turning to `CNCCCc1[nH]nc(N)c1C#N`, the “hERG current change (%, negative = inhibition) at 10uM” value is reported as 4.22%. Next, `CCn1c(=S)sc2c(=O)n(CC(=O)Nc3cccc(Cl)c3)c(C)nc21`: 6.27%. Regarding `O=C(COc1ccccc1)NCCSCc1ccc(Cl)cc1`, the “hERG current change (%, negative = inhibition) at 10uM” value worked out at -12.6%. In the case of `Cn1c(N2CCOCC2)nc2c1c(=O)n(Cc1ccc(Cl)cc1)c(=O)n2C`, the “hERG current change (%, negative = inhibition) at 10uM” value is recorded as -54.5%. Next, `COc1ccc(C(CCNCc2ccc(N(C)C)cc2)C(C)C)cc1` (centres unmarked): -40.5%. For `Cc1ccc(N(C(=O)c2ccc(S(=O)(=O)N3CCCC3)cc2)C2C=CS(=O)(=O)C2)cc1` (centres unmarked) the value was -32.9%; for `CC(=O)NCCC(=O)N1CCc2c([nH]c3ccccc23)C1c1cccc(C)c1` (centres unmarked), -14.3%. In the case of `O=C(NCCCN1CCN(c2cccc(Cl)c2)CC1)c1cccc(N2CCCC2=O)c1`, the “hERG current change (%, negative = inhibition) at 10uM” value is given as -38%. Next, `Cc1cc(C)nc(SC2CCCCC2NS(=O)(=O)c2ccc(Cl)cc2)n1` (centres unmarked): -14.7%; `COc1ccc(-c2csc(NC(=O)c3ccc(OCC(=O)N4CCOCC4)c(OC)c3)n2)cc1OC`: -27.6%. As for `CCCCOc1ccc(CN2CCC(O)CC2)cc1`, the “hERG current change (%, negative = inhibition) at 10uM” value is on record as 3.42%. Consider `O=C(NCc1nc2ccccc2[nH]1)C1=C[C@H](c2ccc(Br)cc2)C[C@H](OCc2ccc(CO)cc2)O1`, for which the “hERG current change (%, negative = inhibition) at 10uM” value amounted to 3.89%. As for `N=c1occ(C(=O)c2cc(F)ccc2O)cc1C(=O)NC1CCCCC1`, the “hERG current change (%, negative = inhibition) at 10uM” value was 0.995%. `Cc1ccc(C(=O)C2CN3CCC2CC3)cc1.Cl` (centres unmarked): the “hERG current change (%, negative = inhibition) at 10uM” value is on record as -37.4%. For `Cc1c(CN2CCC(C(=O)Nc3ccc(Oc4ccccc4)nc3)CC2)cnn1C` the value was -32.8%. Next, `COc1cc(/C=C/C(=O)OCC(=O)N2CCN(C(=O)c3ccco3)CC2)ccc1O`: 2.55%; `Clc1ncccc1-c1nc2ccccc2n1Cc1ccccc1`: -33.5%; `C(=C\c1ccccc1)/CSc1nnc(-c2ccncc2)n1Cc1ccco1`: -63.9%. On to `O=C(CN1CCC(NC(=O)c2cccc(F)c2)CC1)Nc1ccc(Br)cc1`, for which the “hERG current change (%, negative = inhibition) at 10uM” value was -73%.

The record behind these values is article PMC4336329 (PLoS ONE, 2015).
